Measured values reported in the supplement of paper PMC6411743.
± gives the standard deviation of the averaged measurements. About 5,400 targets were measured; listed, in parts, are those with the largest changes and a random draw of the rest.

Compound: Nc1nc2c(ncn2[C@@H]2O[C@H](COP(=O)(O)OP(=O)(O)OP(=O)(O)O)[C@@H](O)[C@H]2O)c(=O)[nH]1 [guanosine triphosphate]
Assay: NP40-soluble protein abundance relative to vehicle (solubility fold change) (ratio); higher = more soluble protein in presence of GTP
Procedure: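 Solubility proteome profiling in Jurkat crude lysate. Lysate was treated with Mg-GTP (0.1-10 mM) for 10 min at room temperature and 3 min at 37 °C, then solubilised with 0.8% NP40 and benzonase, followed by ultracentrifugation. Proteins were quantified by TMT10 LC-MS/MS; the value is the NP40-soluble abundance relative to the NP40-processed vehicle, from 3 independent experiments.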

UniProt P17900, sequence (P17900 whole entry): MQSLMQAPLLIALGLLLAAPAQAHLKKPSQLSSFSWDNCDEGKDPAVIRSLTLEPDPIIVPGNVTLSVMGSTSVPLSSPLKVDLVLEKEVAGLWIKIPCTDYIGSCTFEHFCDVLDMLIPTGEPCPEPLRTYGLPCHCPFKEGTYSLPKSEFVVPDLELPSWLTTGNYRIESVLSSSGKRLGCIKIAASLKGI
UniProt P22087, sequence (P22087 whole entry, one chain of several): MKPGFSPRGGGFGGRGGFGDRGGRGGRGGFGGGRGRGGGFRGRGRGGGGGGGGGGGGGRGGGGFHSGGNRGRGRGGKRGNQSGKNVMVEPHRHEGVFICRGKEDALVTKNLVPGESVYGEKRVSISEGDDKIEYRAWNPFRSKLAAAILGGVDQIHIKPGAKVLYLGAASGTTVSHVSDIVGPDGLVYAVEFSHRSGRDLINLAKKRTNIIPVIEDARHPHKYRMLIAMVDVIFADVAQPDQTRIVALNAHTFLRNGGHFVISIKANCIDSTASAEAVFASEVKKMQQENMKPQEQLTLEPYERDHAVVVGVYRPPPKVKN
UniProt P26368, sequence (P26368 whole entry): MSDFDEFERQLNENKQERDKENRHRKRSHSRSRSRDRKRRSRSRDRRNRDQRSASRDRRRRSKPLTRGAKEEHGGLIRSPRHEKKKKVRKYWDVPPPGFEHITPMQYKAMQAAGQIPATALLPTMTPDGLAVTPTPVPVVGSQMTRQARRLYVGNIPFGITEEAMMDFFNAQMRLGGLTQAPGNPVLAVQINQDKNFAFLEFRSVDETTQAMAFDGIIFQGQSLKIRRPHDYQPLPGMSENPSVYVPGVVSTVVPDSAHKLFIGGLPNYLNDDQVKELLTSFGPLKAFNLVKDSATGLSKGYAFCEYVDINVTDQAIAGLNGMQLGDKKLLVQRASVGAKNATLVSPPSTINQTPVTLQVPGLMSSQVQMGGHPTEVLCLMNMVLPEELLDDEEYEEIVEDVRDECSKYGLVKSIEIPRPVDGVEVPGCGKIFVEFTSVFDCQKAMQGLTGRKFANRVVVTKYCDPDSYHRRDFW
UniProt Q13227, sequence (Q13227 whole entry, one chain of several): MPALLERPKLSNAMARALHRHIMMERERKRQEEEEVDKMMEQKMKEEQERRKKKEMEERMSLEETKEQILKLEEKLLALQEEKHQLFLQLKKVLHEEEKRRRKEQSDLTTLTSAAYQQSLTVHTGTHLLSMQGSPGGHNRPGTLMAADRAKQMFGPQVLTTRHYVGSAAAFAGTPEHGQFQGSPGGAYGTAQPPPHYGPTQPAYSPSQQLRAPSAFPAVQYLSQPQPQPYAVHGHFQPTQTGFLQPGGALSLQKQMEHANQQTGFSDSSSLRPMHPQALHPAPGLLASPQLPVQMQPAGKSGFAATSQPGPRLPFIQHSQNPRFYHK
UniProt P67936, sequence (P67936 whole entry, one chain of several): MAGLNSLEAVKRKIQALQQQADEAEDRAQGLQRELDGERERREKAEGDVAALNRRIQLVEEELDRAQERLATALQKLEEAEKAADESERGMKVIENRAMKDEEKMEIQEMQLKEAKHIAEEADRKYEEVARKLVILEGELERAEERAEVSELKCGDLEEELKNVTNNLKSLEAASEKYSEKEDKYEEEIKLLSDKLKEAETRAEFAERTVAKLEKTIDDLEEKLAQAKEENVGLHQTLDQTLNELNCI

Target	NP40-soluble protein abundance (concentration: 0.1mM)	NP40-soluble protein abundance (concentration: 0.5mM)	NP40-soluble protein abundance (concentration: 1mM)	NP40-soluble protein abundance (concentration: 2mM)	NP40-soluble protein abundance (concentration: 4mM)	NP40-soluble protein abundance (concentration: 6mM)	NP40-soluble protein abundance (concentration: 8mM)	NP40-soluble protein abundance (concentration: 10mM)
K7EQW8|P67936|K7ERG3 (UniProt P67936)	0.803 ± 0.15	0.716 ± 0.089	1.39 ± 0.5	1.19 ± 0.29	1.27 ± 0.27	1.27 ± 0.21	1.15 ± 0.34	1.83 ± 0.49
UniProt P26368|P26368-2	1.21 ± 0.06	1.64 ± 0.23	1.67 ± 0.25	1.69 ± 0.25	1.7 ± 0.29	1.75 ± 0.25	1.73 ± 0.29	1.71 ± 0.26
GM2A (UniProt P17900)	0.851 ± 0.015	0.931 ± 0.022	0.876 ± 0.013	0.923 ± 0.1	0.853 ± 0.042	0.859 ± 0.013	0.856 ± 0.12	0.927 ± 0.067
M0R2U2|P22087 (UniProt P22087)	1.02 ± 0.054	1.03 ± 0.032	1.08 ± 0.068	1.21 ± 0.056	1.52 ± 0.068	1.77 ± 0.082	2.13 ± 0.11	2.47 ± 0.083
I3L3Y9|I3L4X7|Q13227|Q13227-2 (UniProt Q13227)	0.978 ± 0.059	0.878 ± 0.0093	1.01 ± 0.13	1.01 ± 0.072	1.02 ± 0.11	1.06 ± 0.11	1.03 ± 0.13	1.08 ± 0.14
